Results: ChEMBL document CHEMBL1961873, “Compounds: GSK PKIS; Assays: Nanosyn kinase panel” (2012)

Legend:
[1] = biological target: T1, Tyrosine-protein kinase receptor TYRO3 (Homo sapiens) (UniProt Q06418); conditions: at 1 µM
T1 sequence (whole entry): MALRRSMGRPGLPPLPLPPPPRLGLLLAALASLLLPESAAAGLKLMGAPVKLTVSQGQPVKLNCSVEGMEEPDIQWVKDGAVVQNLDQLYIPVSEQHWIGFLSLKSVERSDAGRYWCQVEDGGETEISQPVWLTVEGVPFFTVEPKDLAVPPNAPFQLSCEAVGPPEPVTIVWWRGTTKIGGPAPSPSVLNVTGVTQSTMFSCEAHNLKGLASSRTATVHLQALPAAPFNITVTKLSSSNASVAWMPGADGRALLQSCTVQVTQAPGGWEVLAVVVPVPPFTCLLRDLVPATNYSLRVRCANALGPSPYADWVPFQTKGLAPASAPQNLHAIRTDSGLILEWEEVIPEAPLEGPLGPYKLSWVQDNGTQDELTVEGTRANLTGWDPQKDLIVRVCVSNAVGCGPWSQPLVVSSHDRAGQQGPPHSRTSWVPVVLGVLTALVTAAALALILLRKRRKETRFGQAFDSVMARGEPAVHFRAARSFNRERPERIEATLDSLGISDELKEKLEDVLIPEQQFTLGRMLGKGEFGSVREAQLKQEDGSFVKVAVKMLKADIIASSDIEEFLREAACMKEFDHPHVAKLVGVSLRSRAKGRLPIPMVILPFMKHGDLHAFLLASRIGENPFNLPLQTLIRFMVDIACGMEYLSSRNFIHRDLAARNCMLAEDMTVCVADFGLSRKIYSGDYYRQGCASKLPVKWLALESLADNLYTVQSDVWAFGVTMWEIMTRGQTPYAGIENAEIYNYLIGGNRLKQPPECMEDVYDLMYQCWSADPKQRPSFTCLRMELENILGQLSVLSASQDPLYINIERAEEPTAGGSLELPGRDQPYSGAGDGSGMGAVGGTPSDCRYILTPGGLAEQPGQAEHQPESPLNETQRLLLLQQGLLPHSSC

[2] = biological target: Tyrosine-protein kinase Yes (Homo sapiens) (UniProt P07947); conditions: at 0.1 µM
[3] = biological target: Tyrosine-protein kinase Yes (Homo sapiens) (UniProt P07947); conditions: at 1 µM
[4] = biological target: T2, Tyrosine-protein kinase ZAP-70 (Homo sapiens) (UniProt P43403); conditions: at 0.1 µM
T2 sequence (whole entry): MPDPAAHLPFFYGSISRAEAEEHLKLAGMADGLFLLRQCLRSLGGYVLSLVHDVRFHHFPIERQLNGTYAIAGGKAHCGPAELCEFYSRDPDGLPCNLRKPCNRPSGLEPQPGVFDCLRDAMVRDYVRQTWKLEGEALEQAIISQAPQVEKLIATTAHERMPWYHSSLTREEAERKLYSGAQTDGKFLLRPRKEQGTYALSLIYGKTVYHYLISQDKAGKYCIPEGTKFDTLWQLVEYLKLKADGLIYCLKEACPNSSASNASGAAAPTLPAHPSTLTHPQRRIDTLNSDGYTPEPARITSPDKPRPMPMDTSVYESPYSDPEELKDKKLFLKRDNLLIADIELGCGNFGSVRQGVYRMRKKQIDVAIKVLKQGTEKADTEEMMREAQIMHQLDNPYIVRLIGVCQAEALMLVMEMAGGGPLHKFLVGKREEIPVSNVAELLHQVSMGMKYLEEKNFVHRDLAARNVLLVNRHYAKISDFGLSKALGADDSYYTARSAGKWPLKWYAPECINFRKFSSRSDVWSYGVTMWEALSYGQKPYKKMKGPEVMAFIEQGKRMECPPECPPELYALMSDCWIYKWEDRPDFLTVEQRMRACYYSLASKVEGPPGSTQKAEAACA

[5] = biological target: T2, Tyrosine-protein kinase ZAP-70 (Homo sapiens); conditions: at 1 µM
[6] = biological target: Serine/threonine-protein kinase B-raf (Homo sapiens) (UniProt P15056); conditions: at 0.1 µM
[7] = biological target: Serine/threonine-protein kinase B-raf (Homo sapiens) (UniProt P15056); conditions: at 1 µM
[8] = system: Serine/threonine-protein kinase B-raf (Homo sapiens), P15056 [V600E]; conditions: at 0.1 µM
[9] = system: Serine/threonine-protein kinase B-raf (Homo sapiens), P15056 [V600E]; conditions: at 1 µM
[10] = biological target: RAF proto-oncogene serine/threonine-protein kinase (Homo sapiens) (UniProt P04049); conditions: at 0.1 µM
[11] = biological target: RAF proto-oncogene serine/threonine-protein kinase (Homo sapiens) (UniProt P04049); conditions: at 1 µM
[12] = biological target: T3, Interleukin-1 receptor-associated kinase 4 (Homo sapiens) (UniProt Q9NWZ3); conditions: at 0.1 µM
T3 sequence (whole entry): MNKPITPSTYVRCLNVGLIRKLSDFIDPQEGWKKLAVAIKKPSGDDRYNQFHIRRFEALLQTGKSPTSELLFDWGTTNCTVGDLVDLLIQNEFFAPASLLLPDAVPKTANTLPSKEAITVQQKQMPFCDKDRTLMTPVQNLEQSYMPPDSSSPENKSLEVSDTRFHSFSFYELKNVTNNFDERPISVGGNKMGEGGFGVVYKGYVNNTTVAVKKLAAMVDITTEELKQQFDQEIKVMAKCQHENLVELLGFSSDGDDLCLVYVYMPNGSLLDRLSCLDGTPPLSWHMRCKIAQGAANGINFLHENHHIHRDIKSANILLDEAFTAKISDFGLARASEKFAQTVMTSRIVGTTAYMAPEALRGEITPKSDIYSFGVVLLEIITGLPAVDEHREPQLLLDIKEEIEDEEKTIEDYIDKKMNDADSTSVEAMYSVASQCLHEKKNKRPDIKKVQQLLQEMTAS

[13] = biological target: T3, Interleukin-1 receptor-associated kinase 4 (Homo sapiens); conditions: at 1 µM
[14] = biological target: Leucine-rich repeat serine/threonine-protein kinase 2 (Homo sapiens) (UniProt Q5S007); conditions: at 0.1 µM
[15] = biological target: Leucine-rich repeat serine/threonine-protein kinase 2 (Homo sapiens) (UniProt Q5S007); conditions: at 1 µM
[16] = system: Leucine-rich repeat serine/threonine-protein kinase 2 (Homo sapiens), Q5S007 [G2019S]; conditions: at 0.1 µM
[17] = system: Leucine-rich repeat serine/threonine-protein kinase 2 (Homo sapiens), Q5S007 [G2019S]; conditions: at 1 µM

Chain of Tyrosine-protein kinase Yes (Homo sapiens) (P07947 2-543 limits assumed): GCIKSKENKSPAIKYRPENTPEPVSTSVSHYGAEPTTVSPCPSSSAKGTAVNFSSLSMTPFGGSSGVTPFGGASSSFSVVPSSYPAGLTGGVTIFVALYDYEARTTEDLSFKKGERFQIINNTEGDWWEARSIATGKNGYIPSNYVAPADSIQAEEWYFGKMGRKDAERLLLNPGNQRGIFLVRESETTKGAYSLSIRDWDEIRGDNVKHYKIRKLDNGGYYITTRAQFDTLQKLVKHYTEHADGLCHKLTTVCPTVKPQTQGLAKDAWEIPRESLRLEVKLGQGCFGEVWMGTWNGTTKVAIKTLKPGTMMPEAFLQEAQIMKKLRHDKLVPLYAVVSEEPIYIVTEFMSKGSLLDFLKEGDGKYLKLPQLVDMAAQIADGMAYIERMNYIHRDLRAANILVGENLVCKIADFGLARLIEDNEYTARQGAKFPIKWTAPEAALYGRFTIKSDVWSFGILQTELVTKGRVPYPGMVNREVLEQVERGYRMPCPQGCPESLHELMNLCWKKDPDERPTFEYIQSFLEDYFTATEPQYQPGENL
Chain of Serine/threonine-protein kinase B-raf (Homo sapiens), P15056 [V600E] (P15056 whole entry V600E): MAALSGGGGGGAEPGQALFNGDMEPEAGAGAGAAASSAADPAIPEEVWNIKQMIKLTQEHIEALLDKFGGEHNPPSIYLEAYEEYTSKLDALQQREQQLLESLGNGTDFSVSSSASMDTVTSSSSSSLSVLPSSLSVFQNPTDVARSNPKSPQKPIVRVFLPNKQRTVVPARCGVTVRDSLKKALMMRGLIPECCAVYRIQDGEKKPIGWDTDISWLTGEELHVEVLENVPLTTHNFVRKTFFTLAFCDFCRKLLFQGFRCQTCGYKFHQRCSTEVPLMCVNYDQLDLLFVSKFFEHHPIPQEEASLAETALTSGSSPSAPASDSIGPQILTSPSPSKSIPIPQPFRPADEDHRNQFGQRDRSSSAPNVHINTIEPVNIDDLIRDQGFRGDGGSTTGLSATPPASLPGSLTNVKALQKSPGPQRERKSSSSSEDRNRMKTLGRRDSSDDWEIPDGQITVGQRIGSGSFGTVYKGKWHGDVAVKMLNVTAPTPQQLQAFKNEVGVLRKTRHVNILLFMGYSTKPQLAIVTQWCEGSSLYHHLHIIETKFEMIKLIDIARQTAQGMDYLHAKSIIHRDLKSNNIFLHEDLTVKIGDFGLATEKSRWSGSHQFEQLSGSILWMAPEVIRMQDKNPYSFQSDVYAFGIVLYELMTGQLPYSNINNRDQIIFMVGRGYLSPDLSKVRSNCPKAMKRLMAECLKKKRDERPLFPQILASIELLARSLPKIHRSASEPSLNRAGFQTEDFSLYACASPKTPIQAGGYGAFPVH
Chain of Serine/threonine-protein kinase B-raf (Homo sapiens) (P15056 whole entry): as the sequence (P15056 whole entry V600E) above, with E600V counted along it
Chain of Leucine-rich repeat serine/threonine-protein kinase 2 (Homo sapiens) (Q5S007 whole entry): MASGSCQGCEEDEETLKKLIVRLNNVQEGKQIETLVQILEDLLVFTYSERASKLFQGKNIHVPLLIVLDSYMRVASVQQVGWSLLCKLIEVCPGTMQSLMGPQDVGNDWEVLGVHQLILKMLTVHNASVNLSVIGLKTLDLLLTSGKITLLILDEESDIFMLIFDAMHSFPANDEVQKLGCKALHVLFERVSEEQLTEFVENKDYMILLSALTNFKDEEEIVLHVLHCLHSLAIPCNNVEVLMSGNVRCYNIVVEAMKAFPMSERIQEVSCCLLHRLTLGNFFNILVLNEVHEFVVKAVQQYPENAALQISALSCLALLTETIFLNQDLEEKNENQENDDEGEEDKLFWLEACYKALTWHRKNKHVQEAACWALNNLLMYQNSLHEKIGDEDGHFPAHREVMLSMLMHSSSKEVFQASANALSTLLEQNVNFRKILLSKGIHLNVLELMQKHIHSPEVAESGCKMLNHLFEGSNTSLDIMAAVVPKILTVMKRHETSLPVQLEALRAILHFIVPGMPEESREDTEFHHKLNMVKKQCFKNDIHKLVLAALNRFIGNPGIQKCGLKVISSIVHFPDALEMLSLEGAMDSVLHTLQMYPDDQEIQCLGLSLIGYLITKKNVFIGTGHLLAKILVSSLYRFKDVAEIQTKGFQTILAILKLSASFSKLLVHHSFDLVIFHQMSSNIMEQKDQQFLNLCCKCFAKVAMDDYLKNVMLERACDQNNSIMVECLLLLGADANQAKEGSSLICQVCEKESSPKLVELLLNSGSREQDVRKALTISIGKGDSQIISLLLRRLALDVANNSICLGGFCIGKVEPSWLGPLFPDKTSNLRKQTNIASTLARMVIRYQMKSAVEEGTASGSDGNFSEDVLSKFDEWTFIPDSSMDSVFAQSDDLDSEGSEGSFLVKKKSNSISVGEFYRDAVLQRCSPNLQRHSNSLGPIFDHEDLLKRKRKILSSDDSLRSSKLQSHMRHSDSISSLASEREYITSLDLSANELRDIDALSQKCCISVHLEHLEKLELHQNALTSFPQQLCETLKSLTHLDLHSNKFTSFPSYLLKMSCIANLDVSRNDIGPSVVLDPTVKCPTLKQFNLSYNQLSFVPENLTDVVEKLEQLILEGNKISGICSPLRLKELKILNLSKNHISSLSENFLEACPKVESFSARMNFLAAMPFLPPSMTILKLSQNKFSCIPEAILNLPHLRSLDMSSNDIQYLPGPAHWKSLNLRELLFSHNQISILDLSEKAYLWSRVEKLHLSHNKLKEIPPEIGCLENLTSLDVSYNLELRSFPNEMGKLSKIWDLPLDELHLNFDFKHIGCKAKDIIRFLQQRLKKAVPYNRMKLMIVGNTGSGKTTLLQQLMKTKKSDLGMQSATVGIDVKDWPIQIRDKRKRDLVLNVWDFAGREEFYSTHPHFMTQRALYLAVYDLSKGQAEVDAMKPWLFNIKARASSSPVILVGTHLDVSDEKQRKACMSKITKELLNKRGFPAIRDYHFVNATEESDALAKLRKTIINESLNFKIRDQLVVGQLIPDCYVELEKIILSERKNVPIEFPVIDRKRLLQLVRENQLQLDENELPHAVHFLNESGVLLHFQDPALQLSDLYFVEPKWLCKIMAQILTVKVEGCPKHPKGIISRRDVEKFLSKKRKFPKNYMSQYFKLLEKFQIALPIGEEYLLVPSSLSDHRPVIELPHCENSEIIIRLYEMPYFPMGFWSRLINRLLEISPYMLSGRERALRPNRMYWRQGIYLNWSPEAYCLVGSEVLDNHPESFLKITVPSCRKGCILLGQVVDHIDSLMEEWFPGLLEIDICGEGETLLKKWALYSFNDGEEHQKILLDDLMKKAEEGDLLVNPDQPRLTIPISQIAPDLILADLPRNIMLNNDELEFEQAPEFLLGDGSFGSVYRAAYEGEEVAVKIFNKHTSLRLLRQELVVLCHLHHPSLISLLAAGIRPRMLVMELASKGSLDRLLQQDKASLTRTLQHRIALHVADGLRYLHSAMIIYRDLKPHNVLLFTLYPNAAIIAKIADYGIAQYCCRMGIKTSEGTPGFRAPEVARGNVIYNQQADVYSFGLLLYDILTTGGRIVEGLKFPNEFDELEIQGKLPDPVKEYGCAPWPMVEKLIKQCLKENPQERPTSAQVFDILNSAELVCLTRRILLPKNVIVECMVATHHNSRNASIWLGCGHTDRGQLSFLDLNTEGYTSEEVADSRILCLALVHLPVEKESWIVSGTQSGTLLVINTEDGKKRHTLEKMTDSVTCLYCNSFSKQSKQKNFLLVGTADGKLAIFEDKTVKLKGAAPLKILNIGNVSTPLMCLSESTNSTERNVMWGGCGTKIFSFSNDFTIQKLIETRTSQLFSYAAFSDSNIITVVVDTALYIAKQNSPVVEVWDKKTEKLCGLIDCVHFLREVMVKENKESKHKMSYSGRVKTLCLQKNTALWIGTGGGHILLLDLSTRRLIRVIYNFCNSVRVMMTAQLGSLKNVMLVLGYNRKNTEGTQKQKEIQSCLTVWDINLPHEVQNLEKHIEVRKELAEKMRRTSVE
Chain of Leucine-rich repeat serine/threonine-protein kinase 2 (Homo sapiens), Q5S007 [G2019S] (Q5S007 whole entry G2019S): as the sequence (Q5S007 whole entry) above, with G2019S counted along it
Chain of RAF proto-oncogene serine/threonine-protein kinase (Homo sapiens) (P04049 whole entry): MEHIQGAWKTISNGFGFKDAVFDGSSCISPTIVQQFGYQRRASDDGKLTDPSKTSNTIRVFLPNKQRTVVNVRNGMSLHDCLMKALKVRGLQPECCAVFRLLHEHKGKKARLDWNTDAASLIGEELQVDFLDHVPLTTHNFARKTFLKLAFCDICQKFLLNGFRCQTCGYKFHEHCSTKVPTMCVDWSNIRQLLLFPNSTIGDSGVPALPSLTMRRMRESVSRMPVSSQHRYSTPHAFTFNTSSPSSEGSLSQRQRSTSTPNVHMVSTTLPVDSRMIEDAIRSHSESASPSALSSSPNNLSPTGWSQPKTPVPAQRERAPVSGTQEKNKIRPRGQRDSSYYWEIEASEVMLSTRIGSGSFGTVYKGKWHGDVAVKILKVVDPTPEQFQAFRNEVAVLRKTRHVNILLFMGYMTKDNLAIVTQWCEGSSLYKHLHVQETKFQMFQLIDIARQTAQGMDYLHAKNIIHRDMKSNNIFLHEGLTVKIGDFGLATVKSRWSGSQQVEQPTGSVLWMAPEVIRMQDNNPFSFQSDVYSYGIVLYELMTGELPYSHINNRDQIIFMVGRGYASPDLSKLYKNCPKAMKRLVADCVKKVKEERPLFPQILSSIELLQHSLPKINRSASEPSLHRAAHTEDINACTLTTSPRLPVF

SMILES	inhibition [1] [%]	inhibition [2] [%]	inhibition [3] [%]	inhibition [4] [%]	inhibition [5] [%]	inhibition [6] [%]	inhibition [7] [%]	inhibition [8] [%]	inhibition [9] [%]	inhibition [10] [%]	inhibition [11] [%]	inhibition [12] [%]	inhibition [13] [%]	inhibition [14] [%]	inhibition [15] [%]	inhibition [16] [%]	inhibition [17] [%]
C#Cc1cccc(Nc2ncnc3ccc(OCCCCNCCS(C)(=O)=O)cc23)c1	8.46	4.13	12.3	-1.39	-2.29	8.08	6.4	8.35	5.48	-5.79	-0.78	4.25	2.41	-4.32	1.7	-0.62	5.54
Fc1ccc(-c2ncn(CCCN3CCOCC3)c2-c2ccncc2)cc1	-1.64	-0.25	-0.03	3.48	3.14	0.29	1.33	0.73	0.78	-0.34	-5.69	3.04	-0.71	0.7	3.28	1.27	4.28
Cc1ccc(C(=O)NC2CCC2)cc1-c1ccc(C(=O)NCC2CC2)cc1	1.69	1.57	0.45	3.05	3.75	3.33	2.03	3.91	3.62	-1.45	-1.36	3.77	1.51	2.63	2.18	2.78	5.64
CN(C)CCOc1ccc(-c2cc(-c3ccc4c(c3)CCC4=NO)c(-c3ccncc3)o2)cc1	2.92	2.18	9.45	-2.95	0.13	48.5	85	56.3	86.2	-4.4	39.8	-0.42	0.12	1.03	3.55	1.85	2.48
CCN(CC)Cc1ccc(Nc2nccc(-c3cnn4ncccc34)n2)cc1	18.2	4.42	22.5	-3.68	-4.19	7.03	17.7	4.68	14	0.49	1.56	1.17	3.85	-6.19	8.65	0.1	19
CCc1ccc(Oc2nccc(-c3c(-c4ccc(F)cc4)ncn3C3CCNCC3)n2)cc1	1.06	4.27	7.31	-0.22	-4.21	4.48	10.2	4.23	8.72	1.49	-0.51	2.21	2.52	0.68	6	3.1	6.63
NS(=O)(=O)c1ccc(Nc2cc(-c3ccc(O)c(F)c3)n[nH]2)cc1	52.3	-3.77	11.7			-4.38	-2.42	-4.83	-3.52	-4.11	0.94	3.6	-1.08	1.51	13.2	4.54	29.7
NCc1ccc(-n2c(-c3nonc3N)nc3cnccc32)cc1	3.1	0.26	3.43		6.32	7.22	9.93	8.7	8.53	8.42	3.91	-0.81	2.35	17.2	53.5	22	54.1
Clc1ccc(CNc2nccc(-c3cnn4ncccc34)n2)cc1	2.27	-0.37	-1.15		-0.35	0.05	3.64	0.12	2.83	1.36	-1.19	-1.73	2.1	1.21	14	1.24	13
C[C@@H](Oc1cc(-n2cnc3ccc(OCC4CCN(C)CC4)cc32)sc1C(N)=O)c1ccccc1Cl	6.74	2.66	15.5	4.61	6.88	8.65	10.6	6.37	5.47	3.88	8.07	2.66	6.25	8.16	17.3	11.1	33.5
O=C1Nc2ccc(I)cc2C1=Cc1cc(Br)c(O)c(Br)c1	3.68	2.36	4.8	3.85	5.52	6.02	15	4.33		8.31	11.3	1.47	2.1	19.2	71.9	37.4	78
COc1cc(Nc2ncc3c(C)nc(-c4cccc(Oc5ccccc5)c4)n3n2)cc(OC)c1OC	5.32	-0.14	7.34	1.87	-1.81	3.08	12.2	2.54	11.4	2.2	-0.45	-1.6	0.83	11.7	18.3	13.8	47.3
c1ccc(-c2n[nH]cc2-c2ccnc(-c3ccc(OCCN4CCOCC4)cc3)c2)nc1	-0.82	-1.99	2.34	5	0.13	-2.91	-2.83	-4.04	-1.12	-0.28	0.21	2.23	0.43	11	8.18	6.06	13.7
CCC(=O)Nc1ccc(C)c(-c2ccc(C(=O)NCC3CC3)cc2)c1	2.68	3.12	4.01	-4.93	1.46	4.61	4.76	3.97	4.63	2.89	-0.29	1.62	2.19	-0.86	1.68	0.68	2.28
NC(=O)c1cc(-c2ccncc2)cc(-c2ccccc2)c1N	3.61	7.5	36	4.11	29	8.42	8.98	8.18	8.65	1.06	-6.49	2.85	2.52	3.59	8.2	4.3	12.3
